In the supplement of paper PMC9399229 one finds relative cell viability data, which are given here for 20 compounds.

± gives the standard deviation of the averaged measurements. Whole data set: some 1,900 compounds, median “relative cell viability (CellTiter-Glo), compound alone” near 1, cut for the lowest 2% near 0.16. The entries come from a sample that favours the lowest values as a whole.

The experiment concerns Hep3B. As to the kind of experiment: relative cell viability (CellTiter-Glo), compound alone (fraction); higher = more viable cells (less growth inhibition). As to conditions: cabozantinib 0 µM; 4 days.
Consider `C[C@@H]1O[C@@H](O[C@H]2C[C@@H](O)[C@]3(CO)[C@H]4[C@H](O)C[C@]5(C)[C@@H](C6=CC(=O)OC6)CC[C@]5(O)[C@@H]4CC[C@]3(O)C2)[C@H](O)[C@H](O)[C@H]1O` [Ouabain], for which the relative cell viability was 0.103 ± 0.0012.

In turn, `CN1[C@@H]2CC(O)C[C@H]1[C@@H]1O[C@@H]12` (stereo not given in full) [Scopine] displayed a relative cell viability of 1.05 ± 0.1.

`CCN(Cc1ccc(Cl)nc1)/C(=C/[N+](=O)[O-])NC` [Nitenpyram]: the relative cell viability stood at 0.914 ± 0.12.

`CCOC(=O)c1cncn1[C@H](C)c1ccccc1` [Etomidate] returned a relative cell viability of 1.24 ± 0.049.

`COC(=O)C1=CCCN(C)C1` [Arecoline] gave a relative cell viability of 1.02 ± 0.074.

For the compound `CC(C)OC(=O)[C@H](C)N[P@](=O)(CO[C@H](C)Cn1cnc2c(N)ncnc21)Oc1ccccc1` [Tenofovir Alafenamide (GS-7340)], the relative cell viability is 1.12 ± 0.17.

On to `CCN1CC2(OC(=O)c3ccccc3NC(C)=O)CCC(OC)C34C1C(CC23)C1(O)CC(OC)C2CC4C1(O)C2OC` (stereo not given) [Lappaconite HBr], for which the relative cell viability stood at 0.984 ± 0.092.

`C[C@H]1CCC/C=C/[C@@H]2C[C@H](O)C[C@H]2[C@H](O)/C=C/C(=O)O1` [Brefeldin A] gave a relative cell viability of 0.111 ± 0.0018.

In turn, `CN1CCN(c2nc3ccccc3nc2Cl)CC1` had a relative cell viability of 1.13 ± 0.04.

In the case of `O=C1C=CC[C@@H]2[C@H]3CCCN4CCC[C@@H](CN12)[C@@H]34` [Sophocarpine], the relative cell viability is 1.02 ± 0.17.

In the case of `CN1CCc2cc3c(cc2C1C1OC(=O)c2c1ccc1c2OCO1)OCO3` (single isomer, unassigned; (+)) [(+)-Bicuculline], the relative cell viability was 1.1 ± 0.094.

Regarding `COc1cc([C@@H]2c3cc4c(cc3[C@H](O)[C@H]3COC(=O)[C@@H]23)OCO4)cc(OC)c1OC` [Picropodophyllin (PPP)], the relative cell viability was 0.7418 ± 0.0018.

`c1ccc([C@@H]2C[C@H]2NC2CCNCC2)cc1` returned a relative cell viability of 0.9895 ± 0.0065.

As to `CCN1CCN(C(=O)Cc2ccc(Nc3ncc(F)c(Nc4ccc(C(=O)Nc5ccccc5Cl)cc4)n3)cc2)CC1` [Aurora A Inhibitor I], the relative cell viability is 0.328 ± 0.1.

On to `O=c1[nH]c2ccc(Cl)cc2c(N[C@@H]2CN3CCC2CC3)c1-c1nc2ccccc2[nH]1`, for which the relative cell viability was found to be 0.13 ± 0.018.

`C[C@@H]1[C@H](O)[C@@H](C)/C=C/C=C/CC/C=C/C=C/C=C/C=C/[C@H](O[C@H]2O[C@@H](C)[C@H](O)[C@@H](N)[C@H]2O)C[C@@H]2O[C@](O)(C[C@@H](O)[C@H](O)CC[C@@H](O)C[C@@H](O)C[C@@H](O)CC(=O)O[C@H]1C)C[C@H](O)[C@H]2C(=O)O` [Nystatin (Fungicidin)] returned a relative cell viability of 1.06 ± 0.15.

`CCOc1ccccc1-n1c(C(C)N2CCN(C(=O)COc3ccc(Cl)cc3)CC2)nc2ccccc2c1=O` (stereo not given) [Erastin] showed a relative cell viability of 1.21 ± 0.063.

Compound `[O-][n+]1ccccc1[S-].[O-][n+]1ccccc1[S-].[Zn+2]` [Zinc Pyrithione] returned a relative cell viability of 0.0193 ± 0.0014.

`CC(C)[C@]12O[C@H]1[C@@H]1O[C@]13[C@]1(O[C@H]1C[C@H]1C4=C(CC[C@@]13C)C(=O)OC4)[C@@H]2O` [Triptolide (PG490)] gave a relative cell viability of 0.179 ± 0.009.

Regarding `Cn1cc(C2=C(c3cn(C4CCN(Cc5ccccn5)CC4)c4ccccc34)C(=O)NC2=O)c2ccccc21`, the relative cell viability stood at 1.29 ± 0.031.
